13 compounds from PubChem BioAssay (NCATS) can be followed below.

For assay [1], the system named is Zika virus NS2B-NS3 protease (linked construct). Briefly: Primary screen NINDS Rhodamine qHTS for Zika virus inhibitors (AID 1347160). Also: % is scaled to controls: 0 for no effect and ±100 for the full control effect; nearly all actives have a fitted effect of over 55% in size. The note with it: outcome: dose series up to 57.1 µM unless noted. In outline: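 Kinetic fluorescence (Ex 480 nm, Em 540 nm) over 15 min with 1.5 microM Rhodamine110 peptide and 25 nM linked protease.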
(In general: Quantitative high-throughput screening tests each substance at several concentrations.)

Assay [2] in a line: qHTS to identify inhibitors of the type 1 interferon - major histocompatibility complex class I in skeletal muscle: primary screen against the NCATS Pharmaceutical Collection (AID 1347407). Also: % is scaled to controls: 0 for no effect and ±100 for the full control effect. The method, boiled down: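 Luminescence from HiBiT-tagged endogenous HLA-B*08:01 served as the read-out of IFN-beta-induced MHC class I in CRISPR-engineered C25cl48 myoblasts. Cells received 4 ng/ml IFN-beta plus compound (high final 46 uM, […]) for 24 h.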

The target of assay [3] is Protein phosphatase 1D (Homo sapiens) (UniProt O15297). Briefly: RapidFire Mass Spectrometry qHTS Assay for Modulators of WT P53-Induced Phosphatase 1 (WIP1) (AID 1347424).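 Also: amount of dephosphorylated VEPPL-S-QETFS peptide product formed by WIP1; plate controls were DMSO wells for no effect and GSK830371 inhibitor control at 10 µM for full effect.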 In outline:
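10 nM WIP1 + cpd, 1 h RT; + 2 uM VEPPL-pS-QETFS, 5 min RT; stop 0.5% formic acid; labelled product standard 1 uM; RapidFire MS. Buffer 50 mM Tris pH 7.5, 30 mM MgCl2, 1 mM TCEP.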

For assay [4] the target is unchanged. As to the kind of experiment: Rhodamine-PBP qHTS Assay for Modulators of WT P53-Induced Phosphatase 1 (WIP1) (AID 1347425). Also: % of control where 0% means no effect. In outline:
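5 nM WIP1 + 10 uM Rh-PBP, 50 mM Tris pH 7.5, 30 mM MgCl2, 1 mM TCEP, 0.1 mM EGTA, BSA; cpds pinned, 1 hr RT; + 10 uM phosphopeptide; fluorescence 1-min reads x 11 min; delta = f1 - f0.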

Assay [5] in a line: Primary qHTS for inhibitors of La Crosse Virus (LACV) - induced cell death in SH-SY5Y cells (AID 1508616).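 Also: top concentration of the series differs between compounds; 0% = infected DMSO wells and 100% = uninfected DMSO wells; higher means more rescue of cells from virus-induced death.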 In outline:
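SH-SY5Y cells (6000/well) plated 24 h, then given compounds by pin transfer and LACV at 0.01 MOI for 6 days at 37C. Viability measured by ATPLite luminescence, normalized to infected DMSO and uninfected DMSO.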

Assay [6] deals with Calcium and integrin-binding protein 1 (Homo sapiens) (UniProt Q99828). As to the kind of experiment: Primary qHTS for Identification of Calcium Integrin Binding Protein 1 (CIB1) Competitor (AID 1508620).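 Also: GST tagged CIB1 binding a fluorescein labelled alphaIIb integrin peptide tracer; top concentration of the series differs between compounds; % is scaled to controls: 0 for no effect and ±100 for the full control effect.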 In outline: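 CIB1-GST (1 uM final) and compound incubated 15 min at room temperature before adding FITC-alphaIIb peptide tracer (100 nM final). Competition for binding read by fluorescence polarization (ex 480, em 540) after another 15 min at room temperature.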
Sequence of Calcium and integrin-binding protein 1 (Homo sapiens) (Q99828 whole entry, looked up): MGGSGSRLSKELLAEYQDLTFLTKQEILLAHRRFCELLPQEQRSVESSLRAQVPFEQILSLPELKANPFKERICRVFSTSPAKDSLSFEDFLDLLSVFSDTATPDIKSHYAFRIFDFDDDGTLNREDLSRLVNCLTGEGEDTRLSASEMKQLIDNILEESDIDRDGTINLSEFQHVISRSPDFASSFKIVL

Assay [7] in a line: qHTS to identify inhibitors of the type 1 interferon - major histocompatibility complex class I in skeletal muscle: primary screen against the NCATS Mechanism Interrogation Plate v5.0 (MIPE) Libary (AID 1347411).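 Also: plate controls were vehicle for no effect and reference inhibitor for full effect; nearly all actives have a fitted effect of over 65% in size.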 The method, boiled down:
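Immortalized human myoblasts (C25cl48) with HiBit knocked into endogenous HLA-B*08:01 were stimulated with 4 ng/ml IFN-beta and given compounds in 11-point 1:3 titration from 46 uM. After 24 h at 37 C, lytic HiBiT luminescence was read.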

The target of assay [8] is Lysine-specific demethylase 5B (Homo sapiens) (UniProt Q9UGL1). Briefly: Optimization screen for KDM5B Histone Demethylases FDH coupled qHTS against the LOPAC library (AID 1347166). Also: 0% is about no effect. As to conditions: KDM5B demethylation, FDH-coupled NADH fluorescence (FDH is formaldehyde dehydrogenase); at 57.5 µM (top of the series). In outline:
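KDM5BDeltaAP (200nM final) preincubated 10 min with compound, then 12.5uM H3K4Me3, 25uM a-ketoglutarate, ascorbate, Fe(II), NAD+ and FDH added; 50mM HEPES pH 7.5, 0.01% Tween-20. NADH fluorescence (340/450 nm) change over 30 min, room temperature.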

Assay [9] can be described thus: qHTS to identify inhibitors of the type 1 interferon - major histocompatibility complex class I in skeletal muscle: primary screen against the NCATS LOPAC collection (AID 1347405).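 Also: lytic HiBiT luminescence reporting HLA-B protein level; % is scaled to controls: 0 for no effect and ±100 for the full control effect.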 The method, boiled down:
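CRISPR-engineered immortalized human myoblasts (C25cl48) with HiBiT fused to endogenous HLA-B*08:01, stimulated with 4 ng/ml IFN-beta. LOPAC compounds tested as a 7-point 1:4.3 titration (top 46 uM final), 24 h at 37 C; lytic HiBiT luminescence read.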

Assay [10] in a line: qHTS for inhibitors of adenylyl cyclases using a fission yeast platform: a pilot screen against the NCATS LOPAC library (AID 1347410).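 Also: plate controls were DMSO vehicle for no effect and DPI positive control for full effect.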 In outline: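 Fission yeast qHTS: CHP2027 cells (AC9-GNAS-PDE4D2, fbp1-GFP), 5x10^6 cells/mL working density, EMM + His/Lys/Ura; LOPAC at up to 57 µM final; 18 h dark, 30C; GFP by laser cytometry. DPI positive control, DMSO vehicle.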
The nature of assay [11]: Validation qHTS assay for inhibitors of Activation Induced Cytidine Deaminase (AID): UDG Counterscreen signal (AID 1347427). Also: 0% is about no effect. In outline:
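Counterscreen read of UDG activity (2 U/mL, 4/3x) in the FRET deamination format with AID (1 uM, 4/3x), DJC20/DJC23 substrates (250 nM, 4x), 4 h at room temperature. NaOH stop, fluorescence at 560 ex/665 em.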

The target of assay [12] is Calcium and integrin-binding protein 1 (Homo sapiens) (UniProt Q99828). As to the kind of experiment: Validation qHTS for Identification of Calcium Integrin Binding protein 1 (CIB1) Competitor (AID 1508618). Also: % is scaled to controls: 0 for no effect and ±100 for the full control effect. The method, boiled down:
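Displacement of FITC-alphaIIb peptide (100 nM) from CIB1-GST (1 uM) is monitored by polarization in quantitative HTS format; buffer carries 5 mM CaCl2 and 125 mM NaCl at pH 7.4, incubations are at room temperature.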

The nature of assay [13]: Confirmatory screen NINDS Rhodamine qHTS for Zika virus inhibitors (AID 1347161).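 Also: purified Zika NS2B-NS3 protease with linked NS2B cofactor domain and Rhodamine110 peptide substrate; plate controls were no-inhibitor control for no effect and no-enzyme control for full effect; nearly all actives have a fitted effect of over 60% in size.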 In outline:
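Single-chain NS2B-NS3 protease, 25 nM, pH 8.0; compounds preincubated 15 min. Activity: Rhodamine110 release from 1.5 microM substrate over 15 min, room temperature, data fitted to 4-parameter Hill.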

Assay [14] can be described thus: HepG2 cells viability qHTS for Zika virus inhibitors (AID 1347168). Also: % is scaled to controls: 0 for no effect and ±100 for the full control effect. In outline:
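Compounds were tested in concentration series on cells grown in DMEM containing 4% FBS. After 24 to 48 hours, cellular ATP was measured by luminescence with CellTiter Glo.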

Assay [15] is described as follows: Tertiary RLuc qRT-PCR qHTS assay for Zika virus inhibitors (AID 1347169). Also: top concentration of the series differs between compounds; % is scaled to controls: 0 for no effect and ±100 for the full control effect; nearly all actives have a fitted effect of over 55% in size. In outline:
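Vero, 1,000 cells/well, o/n 37 C; cpd pinned in DMSO; ZIKV-RLuc Cambodian, MOI 1-2, 48-72 h 37 C; live-cell RLuc substrate, lum read at 1-1.5 h.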
On the technique in general: Quantitative PCR measures a nucleic acid by following its amplification.

The nature of assay [16]: Counterscreen qHTS for small molecule stabilizers of the endoplasmic reticulum resident proteome: GLuc-NoTag assay (AID 1508627).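 Also: 0% = thapsigargin alone and -100% = DMSO vehicle control.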 The method, boiled down: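 Luminescence of Gaussia luciferase secreted into the medium (coelenterazine, 0.07x final, unlysed cells) was the read-out. Human SH-SY5Y neuroblastoma cells constitutively secreting untagged GLuc received compound for 19 h, then 100 nM thapsigargin for 4 h.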

The nature of assay [17]: Confirmatory qHTS for small molecule stabilizers of the endoplasmic reticulum resident proteome: Secreted ER Calcium Modulated Protein (SERCaMP) assay (AID 1508628). Also: potency is read from the fitted curve at half-maximal effect; nearly all actives have a fitted effect of over 40% in size. The method, boiled down: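 SH-SY5Y cells stably expressing GLuc-SERCaMP, treated 16 h with compound (primary 1.53, 7.67, 38.3 uM; confirmation 11 concentrations, up to 76.6 uM), then 100 nM thapsigargin for 4 h. Secreted Gaussia luciferase in medium read by coelenterazine luminescence.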

Each structure is given as a SMILES string. A number with no mark means an inactive call. Inconclusive results are not listed. Calls of active or inactive are those of the source. Calls follow the shape of the dose curve; as a rule, active = well fitted curve in the direction sought with a large enough effect; inconclusive = small, poorly fitted or top-dose-only effect, or another doubt; inactive = no such curve, though single readings can be large; an effect the other way counts as inactive or inconclusive.

Sequence of Lysine-specific demethylase 5B (Homo sapiens) (Q9UGL1 whole entry, looked up): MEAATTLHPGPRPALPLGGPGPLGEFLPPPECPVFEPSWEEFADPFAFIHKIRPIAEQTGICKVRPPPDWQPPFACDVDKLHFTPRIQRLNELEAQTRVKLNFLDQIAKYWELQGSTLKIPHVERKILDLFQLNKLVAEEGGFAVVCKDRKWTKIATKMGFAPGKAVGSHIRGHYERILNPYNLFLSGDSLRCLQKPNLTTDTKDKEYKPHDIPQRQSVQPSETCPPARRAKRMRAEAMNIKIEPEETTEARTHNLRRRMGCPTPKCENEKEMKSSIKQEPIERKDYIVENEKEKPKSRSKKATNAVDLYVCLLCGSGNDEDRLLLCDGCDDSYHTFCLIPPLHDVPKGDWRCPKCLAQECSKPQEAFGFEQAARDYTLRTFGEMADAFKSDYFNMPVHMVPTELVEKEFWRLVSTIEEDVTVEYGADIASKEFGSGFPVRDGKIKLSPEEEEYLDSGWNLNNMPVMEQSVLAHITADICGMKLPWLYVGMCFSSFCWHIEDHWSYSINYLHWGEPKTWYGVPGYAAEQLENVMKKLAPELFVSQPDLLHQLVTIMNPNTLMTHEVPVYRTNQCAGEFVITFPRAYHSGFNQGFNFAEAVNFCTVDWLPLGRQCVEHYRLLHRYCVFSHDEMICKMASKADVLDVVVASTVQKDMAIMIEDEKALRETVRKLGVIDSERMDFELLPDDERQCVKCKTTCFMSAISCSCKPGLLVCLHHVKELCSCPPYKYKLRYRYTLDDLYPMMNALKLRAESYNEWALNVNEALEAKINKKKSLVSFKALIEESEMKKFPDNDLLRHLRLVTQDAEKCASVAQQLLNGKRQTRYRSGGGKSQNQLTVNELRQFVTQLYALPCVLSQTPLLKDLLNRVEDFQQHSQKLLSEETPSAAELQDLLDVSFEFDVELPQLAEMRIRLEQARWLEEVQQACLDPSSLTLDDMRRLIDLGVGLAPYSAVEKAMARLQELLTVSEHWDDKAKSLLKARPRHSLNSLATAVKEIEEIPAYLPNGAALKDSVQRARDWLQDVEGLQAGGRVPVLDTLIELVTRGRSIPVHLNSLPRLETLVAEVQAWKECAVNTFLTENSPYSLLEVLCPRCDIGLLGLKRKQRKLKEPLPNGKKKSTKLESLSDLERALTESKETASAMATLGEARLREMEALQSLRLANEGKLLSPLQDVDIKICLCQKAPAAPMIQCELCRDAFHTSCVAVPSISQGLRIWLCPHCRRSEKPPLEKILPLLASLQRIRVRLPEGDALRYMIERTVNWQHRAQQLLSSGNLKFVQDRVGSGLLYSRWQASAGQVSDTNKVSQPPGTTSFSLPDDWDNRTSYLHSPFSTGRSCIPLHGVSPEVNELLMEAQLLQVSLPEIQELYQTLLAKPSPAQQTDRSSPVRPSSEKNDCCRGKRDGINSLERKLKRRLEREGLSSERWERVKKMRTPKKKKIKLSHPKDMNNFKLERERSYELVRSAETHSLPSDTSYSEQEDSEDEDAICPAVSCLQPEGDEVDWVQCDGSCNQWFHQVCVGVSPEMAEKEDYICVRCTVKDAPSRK
Sequence of Protein phosphatase 1D (Homo sapiens) (O15297 whole entry, looked up): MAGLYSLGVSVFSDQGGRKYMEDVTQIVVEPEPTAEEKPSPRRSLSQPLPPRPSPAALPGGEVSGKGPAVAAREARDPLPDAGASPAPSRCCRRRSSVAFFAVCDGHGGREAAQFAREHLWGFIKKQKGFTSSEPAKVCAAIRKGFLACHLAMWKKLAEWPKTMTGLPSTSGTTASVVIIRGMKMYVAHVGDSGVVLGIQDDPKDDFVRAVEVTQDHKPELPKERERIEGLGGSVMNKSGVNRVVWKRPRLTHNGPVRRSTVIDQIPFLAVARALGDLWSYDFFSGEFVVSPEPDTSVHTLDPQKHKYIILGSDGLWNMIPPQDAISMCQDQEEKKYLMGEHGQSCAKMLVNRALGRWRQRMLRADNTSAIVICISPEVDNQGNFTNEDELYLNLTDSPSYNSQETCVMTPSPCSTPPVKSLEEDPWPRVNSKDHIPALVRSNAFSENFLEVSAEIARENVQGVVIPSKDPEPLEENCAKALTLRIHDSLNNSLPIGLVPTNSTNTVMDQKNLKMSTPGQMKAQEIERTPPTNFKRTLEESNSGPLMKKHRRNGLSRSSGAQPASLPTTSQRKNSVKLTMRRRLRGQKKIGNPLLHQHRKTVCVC

`COc1cc2c(Nc3ccc(Br)cc3F)ncnc2cc1OCC1CCN(C)CC1`: the outcome in assay [1], in assay [3] and in [4] was inactive. Also, the Potency entry in assay [2] is “inactive”.
With `CC1(C)[C@H](C(=O)O)N2C(=O)C[C@H]2S1(=O)=O`, the compound was classed as inactive in [1], in assay [3], in assay [4] and in [6]. The Potency entry in assay [2] and in assay [5] was “inactive” each time.
With `CC(C(=O)O)c1ccc2c(c1)CC(=O)c1ccccc1S2` (stereo unspecified), the result in assay [1], in assay [3] and in assay [4] was inactive. Also, the Potency entry in assay [2], in assay [7] and in [5] was “inactive” in each case.
In the case of `CCN(CC)CCn1c(=O)c(Cc2ccc(OC)cc2)nc2ccccc21`, the activity, negative = inhibition in assay [8] was -17%. Besides, the outcome in [9], in [10], in assay [11] and in [12] was inactive. For the same compound, the Potency entry in assay [7] and in assay [5] was “inactive” throughout.
Take `Nc1nc(F)nc2c1ncn2[C@@H]1O[C@H](CO)[C@@H](O)[C@@H]1O`: the compound was classed as inactive in assay [1], in assay [3], in assay [4] and in [6]. For the same compound, the Potency result in [2], in assay [7] and in assay [5] was “inactive” each time.
In the case of `CC1=C(C(=O)O)N2C(=O)[C@@H](NC(=O)C(N)c3ccccc3)[C@H]2SC1` (stereo partly specified), in assay [8], the activity, negative = inhibition was -17.9%. In addition, the compound was called inactive in assay [9], in assay [10], in assay [11], in assay [12] and in [6]. The Potency entry in assay [5] was “inactive”.
`Cc1onc(-c2ccccc2Cl)c1C(=O)N[C@@H]1C(=O)N2[C@@H]1SC(C)(C)[C@@H]2C(=O)O`: the compound was classed as inactive in assay [1], in [3], in [4] and in assay [6]. Further, the Potency entry in assay [2] and in [5] was “inactive” in each case.
As for `CC1=NN(c2ccccc2)C(=O)C1`, the call in assay [1], in assay [3], in assay [4] and in assay [6] was inactive. The Potency result in assay [2], in assay [7] and in assay [5] was “inactive” each time.
For the compound `NC1(c2ccc(-c3nc4ccn5c(=O)[nH]nc5c4cc3-c3ccccc3)cc2)CCC1`, the result in [1], in assay [3], in assay [4] and in assay [6] was inactive. Further, the Potency entry in assay [5] was “inactive”.
On to `CCN1CCCC1CNC(=O)c1cc(S(N)(=O)=O)ccc1OC` (stereo unspecified), for which the activity, negative = inhibition in [8] is 2.22%. Also, the outcome in assay [9], in assay [10], in assay [11], in assay [12] and in assay [6] was inactive. Moreover, the Potency entry in assay [5] was “inactive”.
`COc1c(N2CCNC(C)C2)c(F)cc2c(=O)c(C(=O)O)cn(C3CC3)c12` (stereo unspecified): the Potency entry in assay [13], in [14], in assay [15], in assay [2], in assay [7] and in [5] was “inactive” throughout. Moreover, the compound was classed as inactive in [3], in [4], in assay [6] and in [16]. Besides, the Potency in assay [17] was 14.1 µM (active).
`NC(=O)c1ccc2[nH]ccc2c1`: the activity, negative = inhibition in assay [8] was -16.4%. Moreover, the call in assay [9], in [10], in assay [11] and in [12] was inactive. Besides, the Potency entry in [7] and in assay [5] was “inactive” in each case.
Turning to `CN(CCOc1ccc(CC2SC(=O)NC2=O)cc1)c1ccccn1` (stereo unspecified), the Potency result in assay [2], in assay [7] and in assay [5] was “inactive” throughout. Besides, the compound was classed as inactive in [3], in assay [4] and in assay [6].
